# “And” between values parts separate entries of the source, which are not always exact repeats. Equal values may be shown once. Inconclusive results are not listed. The source made the active and inactive calls. Unless noted, the limit is not given here; nearly all actives have AC50 up to about 26 µM.
# Columns and labels:
# [1] = growth inhibition of DIPG glioma cells, dose response, cell-based, SU-DIPG-XVII, MIPE5.0, CellTiter-Glo, qHTS (AID 1347060); conditions: SU-DIPG-XVII viability, CellTiter-Glo ATP luminescence;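 as to AC50: cells exposed to compound for 48 hours before viability readout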
# [2] = growth inhibition of DIPG glioma cells, dose response, cell-based, SU-DIPG-XIII, MIPE4.0, CellTiter-Glo, qHTS (AID 1347061; cut-off not given, nearly all actives have AC50 up to about 37 µM;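 also: cells exposed to compound for 48 hours before readout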); conditions: SU-DIPG-XIII viability, CellTiter-Glo ATP luminescence
# [3] = growth inhibition of DIPG glioma cells, dose response, cell-based, JHH-DIPG-1, MIPE4.0, CellTiter-Glo, qHTS (AID 1347062; cut-off not given, nearly all actives have AC50 up to about 27 µM;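 as to AC50: cells exposed to compound for two days before readout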); conditions: JHH-DIPG-1 viability, CellTiter-Glo ATP luminescence
# [4] = growth inhibition of DIPG glioma cells, dose response, cell-based, SU-DIPG-IV, MIPE4.0, CellTiter-Glo, qHTS (AID 1347063; cut-off not given, nearly all actives have AC50 up to about 30 µM;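 also: compound exposure lasted 48 hours before the viability readout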); conditions: SU-DIPG-IV viability, CellTiter-Glo ATP luminescence
# [5] = growth inhibition of DIPG glioma cells, dose response, cell-based, SU-DIPG-XIII, MIPE5.0, CellTiter-Glo, qHTS (AID 1347064; cut-off not given, nearly all actives have AC50 up to about 23 µM;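 as to AC50: cells exposed to compound for 48 hours before the viability read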); conditions: SU-DIPG-XIII viability, CellTiter-Glo ATP luminescence
# [6] = viability loss in pontine glioma line – cell-based, SU-DIPG-XXV, MIPE5.0, CellTiter-Glo, qHTS, dose response (AID 1347065); conditions: CellTiter-Glo ATP luminescence;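 also: cells exposed to compound for 48 hours before ATP readout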
# [7] = SU-DIPG-VI glioma cell viability, MIPE4.0 library, CellTiter-Glo luminescence, qHTS (AID 1347066; cut-off not given, nearly all actives have AC50 up to about 30 µM;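 also: cells exposed to compound for 48 hours before readout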); conditions: CellTiter-Glo ATP luminescence
# [8] = JHH-DIPG-1 glioma cell viability, MIPE5.0 library, CellTiter-Glo luminescence, qHTS (AID 1347067); conditions: JHH-DIPG-1 glioma viability, CellTiter-Glo ATP luminescence;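 also: cells exposed to compound for 48 hours before readout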
# [9] = SU-DIPG-XXV glioma cell viability, MIPE5.0 library, qHTS (AID 1347068; cut-off not given, nearly all actives have IC50 up to about 30 µM;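 as to IC50: cells exposed to compound for 48 hours before viability readout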)
# [10] = sensitizers of A549 cells to miR-34 induction, primary screen, imaging, A549 dox-inducible miR-34, nuclei and caspase counts (AID 1347080;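 active = compounds whose cell count with miR-34 switched on is under 0.7 times the count with it off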); conditions: A549 miR-34 inducible, Hoechst nuclei count, 48 h
# [11] = modifiers of HSF1 nuclear foci, imaging, Selleck Cancer Library (AID 1347162; in the data active = plate-normalised HSF1 focus index below about 0.46); conditions: human cells, at 10 µM; SSMD: measured here: HSF1 foci SSMD mean; cell count: measured here: cell number; plate-normalised HSF1 focus index: stronger effect = lower value
# [12] = survival rescue of mitochondrial mutant cells in low glucose, primary screen, MELAS cybrids, Rieske KO mouse fibroblasts, CellTiter-Glo (AID 1508586;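 active = mean z-score across replicates of 1.96 or higher in either the MELAS or the Rieske mutant cell line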;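 also: z relative to plate mean and SD of compound and empty wells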)
# [13] = viability rescue of complex I mutant cybrids, primary screen, cell-based, galactose medium, ATP luminescence (AID 1645843;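 active = z-score of at least 1.8 in each of two replicates, scored against plate mean and spread of sample wells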;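 also: positive z means more ATP and so rescue of galactose-driven cybrid death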); conditions: complex I mutant cybrid cells, 72 h, stronger effect = higher value
# [14] = stronger effect = lower value, cell number ratio, induced over uninduced
# [15] = measured here: relative caspase fold change +Dox/-Dox
# [16] = measured here: total cells with miR-34 induction, stronger effect = lower value
# [17] = measured here: total cells without miR-34 induction
# [18] = MELAS cybrid survival, CellTiter-Glo 48 h, stronger effect = higher value
# [19] = Rieske KO mouse fibroblast survival, CellTiter-Glo 72 h
structure (smiles),measurement,setting,value
COc1cc2nc(N3CCCN(C)CC3)nc(NC3CCN(Cc4ccccc4)CC3)c2cc1OC,AC50,[1],10.5 µM (active)
same,AC50,[2],26.4 µM (active)
same,AC50,[3],7.43 µM (active)
same,AC50,[4],10.5 µM (active)
same,AC50,[5],13.2 µM (active)
same,AC50,[6],10.5 µM (active)
same,AC50,[7],9.35 µM (active)
same,AC50,[8],13.2 µM (active)
same,IC50,[9],11.8 µM (active)
same,fold change,[10]; [14],0.884 (inactive) and 1.04 (inactive) and 1.01 (inactive)
same,fold change,[10]; [15],1.51 and 1.3 and 0.404
same,cell count,[10]; [16],672 and 5080 and 2320
same,cell count,[10]; [17],760 and 4890 and 2300
same,SSMD,[11],1.64
same,cell count,[11],6820
same,plate-normalised HSF1 focus index,[11],1.1 (inactive)
same,z-score,[12]; [18],-0.436 (inactive)
same,z-score,[12]; [19],-1.67
same,z-score,[13],-1.38 (inactive)
O=C(NCCS(=O)(=O)c1ccc(C(F)(F)F)cn1)c1ccc(Cl)cc1,outcome,[1],inactive
same,outcome,[2],inactive
same,outcome,[3],inactive
same,outcome,[4],inactive
same,outcome,[5],inactive
same,outcome,[6],inactive
same,outcome,[7],inactive
same,outcome,[8],inactive
same,outcome,[9],inactive
same,fold change,[10]; [14],0.87 (inactive)
same,fold change,[10]; [15],0.351
same,cell count,[10]; [16],7940
same,cell count,[10]; [17],9120
same,SSMD,[11],3.34
same,cell count,[11],7080
same,plate-normalised HSF1 focus index,[11],1.2 (inactive)
same,z-score,[12]; [18],-0.369 (inactive)
same,z-score,[12]; [19],0.00298
CC(C)c1ccc(Cn2ccc3c4c(N)nc(NC5CC5)nc4ccc32)cc1,AC50,[1],2.63 µM (active)
same,AC50,[2],20.9 µM (active)
same,AC50,[3],4.69 µM (active)
same,AC50,[4],4.18 µM (active)
same,AC50,[5],6.61 µM (active)
same,AC50,[6],2.63 µM (active)
same,AC50,[7],18.7 µM (active)
same,AC50,[8],5.25 µM (active)
same,IC50,[9],3.72 µM (active)
same,SSMD,[11],-7.04
same,cell count,[11],3190
same,plate-normalised HSF1 focus index,[11],0.581 (inactive)
O=C(NC1CCOCC1)c1ccc(-c2cc(-c3cn[nH]c3-c3ccccn3)ccn2)cc1,outcome,[1],inactive
same,outcome,[2],inactive
same,outcome,[3],inactive
same,outcome,[4],inactive
same,outcome,[5],inactive
same,outcome,[6],inactive
same,outcome,[7],inactive
same,outcome,[8],inactive
same,outcome,[9],inactive
same,fold change,[10]; [14],0.83 (inactive)
same,fold change,[10]; [15],0.736
same,cell count,[10]; [16],8800
same,cell count,[10]; [17],10600
same,z-score,[12]; [18],-0.384 (inactive)
same,z-score,[12]; [19],0.682
